The whole screen tested about 27,000 compounds, of which about 120 (0.44%) were called active. The full list was thinned out, with actives kept by preference. Unmarked numbers belong to inactive results. Rule as the data show it: active = inhibition above about 20%; inconclusive = no clear call, values can overlap the other calls; inactive = below that.
Molecular target: Serine/threonine-protein kinase 33 (Homo sapiens) (UniProt Q9BYT3)
Test: STK33 kinase inhibitors, primary screen, biochemical, luminescence, ADP-Glo, MBP substrate (AID 2322)
Conditions: at 12.5 µM, stronger effect = higher value

Serine/threonine-protein kinase 33 (Homo sapiens), sequence (Q9BYT3 whole entry, looked up): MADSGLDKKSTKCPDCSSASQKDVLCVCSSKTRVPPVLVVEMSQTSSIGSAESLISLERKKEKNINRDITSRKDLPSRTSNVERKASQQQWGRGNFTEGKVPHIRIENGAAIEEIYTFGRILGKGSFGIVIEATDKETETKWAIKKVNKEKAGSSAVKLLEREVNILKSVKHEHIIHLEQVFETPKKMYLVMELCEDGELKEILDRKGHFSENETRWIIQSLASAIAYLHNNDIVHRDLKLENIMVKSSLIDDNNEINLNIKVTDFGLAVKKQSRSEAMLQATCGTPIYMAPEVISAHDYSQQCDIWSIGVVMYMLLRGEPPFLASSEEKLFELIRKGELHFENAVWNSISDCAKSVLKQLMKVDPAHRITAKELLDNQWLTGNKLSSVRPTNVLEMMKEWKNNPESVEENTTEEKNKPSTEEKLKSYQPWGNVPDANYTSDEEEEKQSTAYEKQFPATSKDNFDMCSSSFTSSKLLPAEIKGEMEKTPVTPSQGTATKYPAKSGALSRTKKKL

Point of comparison: `CN1C(=O)C(O)(CC(=O)c2ccco2)c2cc([N+](=O)[O-])ccc21` (stereo not given), inhibition 1.09%. Against it:
- Cc1ccc(N(CC(=O)Nc2ccccc2Sc2ccccc2)S(C)(=O)=O)c(C)c1 — lower, -1.72%
- COC(=O)c1ccc(NC(=O)CSc2nc(-c3ccccc3)cc(=O)[nH]2)cc1 — higher, 4.41%
- O=C(O)CCCC(=O)Nc1ccc(F)cc1 — lower, -2.71%
- O=C(NCc1ccccn1)c1ccccc1C(=O)c1ccccc1 — lower, -3.58%
- CCC(O)c1ccc2c(=O)c(-c3ccccc3F)coc2c1 (stereo not given) — higher, 1.14%
- CCOc1ccc(NC(=O)CSc2nccc(C)n2)cc1 — lower, -0.939%
- COc1ccc(/C=C/C(=O)O[C@@H]2[C@@H](OC(=O)/C=C/c3ccc(OC)cc3)[C@H](C)O[C@@H](O[C@H]3[C@@H]4C=CO[C@@H](O[C@@H]5O[C@H](CO)[C@@H](O)[C@H](O)[C@H]5O)[C@@H]4[C@@]4(CO)O[C@@H]34)[C@@H]2OC(C)=O)cc1 — lower, -0.911%
- C[C@H]1CN([C@@H](C)CO)C(=O)c2cc(NC(=O)Cn3cnnn3)ccc2O[C@H]1CN(C)S(C)(=O)=O — lower, -0.963%
- CCOC(=O)c1c(NC(=O)Cn2nc([N+](=O)[O-])c(Br)c2C)sc2c1CCCC2 — higher, 2.08%
- Cc1cc(C)c2oc(-c3cccc(NC(=O)COc4ccc(Br)cc4)c3C)nc2c1 — higher, 5.61%
- CCn1c(SCC(=O)Nc2cc(Cl)ccc2OC)nnc1-c1ccc(Br)cc1 — higher, 1.48%
- CC(C)(C)c1ccc(OCC(=O)NCc2ccccn2)c(Br)c1 — lower, -6.11%
- C[C@@H]1CN([C@H](C)CO)C(=O)c2cc(NC(=O)Nc3ccc4c(c3)OCO4)ccc2O[C@H]1CN(C)Cc1ccc(-c2ccccc2)cc1 — lower, 0.655%
- O=C(CSc1nc2ccc(NC(=O)c3ccccc3Cl)cc2s1)Nc1ccc(F)cc1 — lower, 0.13%
- O=C(CSc1nnc(-c2ccccn2)n1-c1ccccc1)Nc1ccc2cn[nH]c2c1 — lower, 0.339%
- COc1ccc(N(CC(=O)Nc2cc(C)ccc2OC)S(C)(=O)=O)cc1Cl — lower, -2.26%
- NCCCC[C@@H]1NC(=O)[C@@H]2C[C@H](C(=O)NCc3ccc(F)cc3)[C@H](c3ccc(O)cc3)N2C1=O — lower, -1.29%
- C[C@H](CO)N1C[C@H](C)[C@@H](CN(C)S(=O)(=O)c2ccc(F)cc2)OCc2cnnn2CCCC1=O — higher, 3.05%
- COc1ccc(C(C)=O)cc1CSc1nnc(-c2ccc(Br)cc2)n1-c1ccccc1 — lower, -0.65%
- COc1ccc(N(C(C)C(=O)Nc2cccc(Br)c2)S(C)(=O)=O)cc1 (stereo not given) — lower, -0.0651%
- COC(=O)c1ccc(NC(=O)CSc2nc(-c3ccccc3)c(-c3ccccc3)[nH]2)cc1 — lower, 0.633%
- O=[N+]([O-])c1ccc(NCCNCc2cccnc2)cc1 — lower, 0.298%
- COc1ccc(NC(=O)CN2CCN(S(=O)(=O)c3ccc4ccccc4c3)CC2)cc1 — lower, -0.51%
- Cc1ccc(N(C(C)C(=O)Nc2ccc(F)c(Cl)c2)S(C)(=O)=O)cc1C (stereo not given) — lower, -3.25%
- Cc1ccc(-n2c(SCC(=O)Nc3cccc(C)c3C)nc3ccccc3c2=O)cc1 — lower, -0.698%
- O=C(c1ccc(NCc2cccnc2)c([N+](=O)[O-])c1)N1CCCCC1 — higher, 2.99%
- CN(CC(=O)Nc1ccc(F)cc1)S(=O)(=O)c1ccccc1 — lower, -1.62%
- Nc1cc(N)nc(SCC(=O)c2ccc(Br)cc2)n1 — higher, 1.93%
- O=C(CSc1nnc(-c2ccccc2)n1-c1ccc(Cl)cc1)Nc1ccc(Cl)cc1 — lower, -3.34%
- O=C(CN1CCCC1)Nc1sc2c(c1C(=O)Nc1ccccc1)CCCC2 — lower, -1.02%
- COc1ccc(-c2nnc(SCC(=O)O)n2-c2ccccc2)cc1OC — lower, 0.684%
- C[C@H]1CN([C@@H](C)CO)C(=O)CCCn2cc(nn2)CO[C@@H]1CN(C)S(=O)(=O)c1ccc(-c2ccccc2)cc1 — lower, -9.48%
- COc1ccc(NC(=O)O[C@@H](c2ccc(OCCO)cc2)[C@@H](C)CCO)cc1 — lower, 0.388%
- COc1cc(OC)c(NC(=O)CSc2nnc(-c3ccncc3)n2-c2ccccc2)cc1Cl — lower, -1.55%
- C[C@H](CO)N1C[C@H](C)[C@H](CN(C)S(=O)(=O)c2ccc(Cl)cc2)Oc2ccc(NC(=O)C3CCCCC3)cc2C1=O — higher, 5.34%
- CCCC(O)C#Cc1cnc2c(c1)C(=O)N([C@H](C)CO)C[C@H](C)[C@H](CN(C)S(=O)(=O)c1ccc(C#N)cc1)O2 (stereo not given in full) — higher, 2.14%
- Cc1nn(CC(=O)NCc2ccccn2)c(C)c1[N+](=O)[O-] — lower, -1.47%
- COC(=O)c1ccccc1NC(=O)CSc1n[nH]c(-c2ccncc2)n1 — higher, 2.87%
- COc1ccc(C)cc1S(=O)(=O)N1CCCC(C(=O)Nc2ccccc2C(F)(F)F)C1 (stereo not given) — higher, 1.43%
- CC(C)N1C(=O)[C@@]2(Cc3ccccc31)c1ccccc1C(=O)N(C1CCCCC1)[C@H]2c1ccc(CO)cc1 — higher, 4.98%
- Cc1ccc(NC(=O)COc2ccccc2C)c([N+](=O)[O-])c1 — lower, 0.544%
- COc1ccc(OC)c(NC(=O)Cn2cc(C(=O)C3CC3)c3ccccc32)c1 — lower, -2.72%
- COc1ccc(Cl)cc1N(CC(=O)Nc1ccc(Br)c(Cl)c1)S(C)(=O)=O — higher, 1.17%
- CN(CC(=O)Nc1ccccc1C#N)S(=O)(=O)c1ccc2ccccc2c1 — higher, 1.4%
- C[C@H](CO)N1C[C@H](C)[C@@H](CN(C)C(=O)C2CCCCC2)OCc2cnnn2CCCC1=O — lower, 0.882%
- COc1ccc(NC(=O)CSc2nncc3ccccc23)c([N+](=O)[O-])c1 — lower, -3.11%
- C[C@H](CO)N1C[C@H](C)[C@H](CN(C)S(C)(=O)=O)Oc2ncc(C#CCN(C)C)cc2C1=O — higher, 3.31%
- O=[N+]([O-])c1cccc(NC(=S)Nc2nn(Cc3ccc(Cl)cc3Cl)cc2Cl)c1 — lower, 1%

`Nc1ccc2c3c(cccc13)C(=O)NC2=O` was tested, and the inhibition was 28.5% (active).

Reference: PubChem BioAssay AID2322 (Broad Institute, 2010)
